Data reported in PubChem BioAssay (EPA / NIEHS).
Calls of active or inactive are those of the source. The calls were made as follows: active = hit-call score of the fitted dose curve at least 0.9, where 1 is the maximum; inactive = score below 0.9.

Tests used:
[1] = APR_HepG2_NuclearSize_72hr: Apredica 72-hour HepG2 Assay for Nuclear Size (AID 2282925); settings: high-content imaging, actives raise or lower the signal
Procedure, shortened: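 Compounds (0.39–200 uM, final DMSO 0.5%) were applied to HepG2 for 72 hr. Cells were then formaldehyde-fixed, permeabilized and labelled with Hoechst 33342. Nuclear diameter was quantified from six images per well.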

[2] = ATG_CRE_CIS: Attagene CIS-FACTORIAL HepG2 Assay for human cAMP Responsive Element (CRE) binding protein 3 (AID 2282926); settings: HepG2 CRE cis-reporter, Attagene multiplexed mRNA; actives raise or lower the signal
Procedure, shortened: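 Induced reporter mRNA from a CRE cis element, measured in HepG2 among many multiplexed units at 24 h. Detection used RT-PCR plus capillary electrophoresis of fluorescent fragments; DMSO served as negative control.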

[3] = biological target: CCAAT/enhancer-binding protein beta (Homo sapiens) (UniProt P17676); test: ATG_C_EBP_CIS: Attagene CIS-FACTORIAL HepG2 Assay for human CCAAT/Enhancer Binding Protein (C/EBP) beta (AID 2282927); settings: HepG2 Attagene cis-factorial transcription factor reporter; actives raise or lower the signal
Sequence of CCAAT/enhancer-binding protein beta (Homo sapiens) (P17676 whole entry, looked up): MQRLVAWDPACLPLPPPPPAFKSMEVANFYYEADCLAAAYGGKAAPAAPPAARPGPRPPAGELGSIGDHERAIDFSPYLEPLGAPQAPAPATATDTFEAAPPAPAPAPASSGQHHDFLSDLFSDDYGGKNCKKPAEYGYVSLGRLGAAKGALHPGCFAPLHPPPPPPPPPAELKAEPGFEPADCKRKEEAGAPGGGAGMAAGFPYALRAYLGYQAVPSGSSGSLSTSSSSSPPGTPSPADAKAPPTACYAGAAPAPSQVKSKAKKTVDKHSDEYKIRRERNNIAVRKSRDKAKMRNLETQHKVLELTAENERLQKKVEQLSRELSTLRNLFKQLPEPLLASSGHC
Procedure, shortened: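 RT-PCR/capillary electrophoresis fluorescence of reporter mRNA, 24 h post-dose, in HepG2 cells carrying transfected cis-promoter reporter units. Bidirectional curve fitting against DMSO baseline captures gain or loss of signal.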

[4] = ATG_CMV_CIS: Attagene CIS-FACTORIAL HepG2 Assay for human CMV (Internal Marker) (AID 2282928); settings: HepG2 CMV promoter reporter, transcription factor profiling; actives raise or lower the signal;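 also: endpoint acts as a background internal control marker rather than a target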
Procedure, shortened: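 Reporter transcripts from transfected HepG2 cells are isolated after 24 h of chemical dosing, reverse-transcribed and amplified. Fragments labeled with 6-FAM are cut with HpaI and quantified by capillary electrophoresis; DMSO defines baseline.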

[5] = ATG_DR4_LXR_CIS: Attagene CIS-FACTORIAL HepG2 Assay for human Liver X Receptor (LXR), DR4 submotif (AID 2282929); settings: HepG2 Attagene DR4 cis-reporter, mRNA transcription; actives raise or lower the signal
Procedure, shortened: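 Endogenous factor activity at a DR4 cis-element is read as reporter mRNA in transiently transfected HepG2 cells. Exposure lasts 24 h; transcripts are amplified, fluorescently labelled and sized by capillary electrophoresis, with DMSO as baseline.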

[6] = biological target: Aryl hydrocarbon receptor (Homo sapiens) (UniProt P35869); test: ATG_Ahr_CIS: Attagene CIS-FACTORIAL HepG2 Assay for human Aryl Hydrocarbon Receptor (Ahr) (AID 2282930); settings: HepG2 AhR cis-factorial reporter transcription; actives raise or lower the signal
Sequence of Aryl hydrocarbon receptor (Homo sapiens) (P35869 whole entry, looked up): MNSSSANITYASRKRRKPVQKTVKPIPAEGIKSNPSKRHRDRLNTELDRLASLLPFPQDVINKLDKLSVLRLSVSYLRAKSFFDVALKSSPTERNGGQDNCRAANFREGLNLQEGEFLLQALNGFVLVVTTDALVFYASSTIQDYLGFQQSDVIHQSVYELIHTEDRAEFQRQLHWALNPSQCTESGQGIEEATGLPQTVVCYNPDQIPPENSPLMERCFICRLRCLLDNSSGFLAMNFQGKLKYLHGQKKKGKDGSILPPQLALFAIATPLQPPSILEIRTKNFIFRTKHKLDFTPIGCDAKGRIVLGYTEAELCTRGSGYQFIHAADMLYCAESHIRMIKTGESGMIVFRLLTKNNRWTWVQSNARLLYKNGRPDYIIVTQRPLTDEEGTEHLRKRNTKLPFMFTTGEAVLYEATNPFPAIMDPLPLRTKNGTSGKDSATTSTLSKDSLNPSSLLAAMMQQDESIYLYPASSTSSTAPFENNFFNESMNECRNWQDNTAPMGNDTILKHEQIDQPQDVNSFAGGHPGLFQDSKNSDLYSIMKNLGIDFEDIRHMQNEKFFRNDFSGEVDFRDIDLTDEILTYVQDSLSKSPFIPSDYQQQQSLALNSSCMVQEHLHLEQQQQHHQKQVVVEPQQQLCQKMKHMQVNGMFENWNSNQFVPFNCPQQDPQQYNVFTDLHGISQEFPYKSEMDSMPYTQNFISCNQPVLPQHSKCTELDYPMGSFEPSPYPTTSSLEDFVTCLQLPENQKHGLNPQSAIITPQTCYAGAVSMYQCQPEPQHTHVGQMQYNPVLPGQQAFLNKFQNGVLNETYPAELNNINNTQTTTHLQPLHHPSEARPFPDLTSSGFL
Procedure, shortened: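 HepG2 cells transiently transfected with cis-element-driven multiplexed reporter transcription units; endogenous transcription factor activity measured as reporter mRNA 24 h after dosing. RT-PCR, 6-FAM labelling, HpaI digestion, capillary electrophoresis; bidirectional fitting versus DMSO baseline.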

[7] = ATG_AP_2_CIS: Attagene CIS-FACTORIAL HepG2 Assay for human Activator Protein 2 (AP-2) (AID 2282932); settings: HepG2 AP-2 cis-reporter, Attagene transcription factor profiling; actives raise or lower the signal
Procedure, shortened: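 Cells (HepG2) transfected with promoter-driven reporter constructs, treated 24 h. Total RNA reverse-transcribed, reporter cDNA PCR-amplified, FAM-labelled by primer extension, digested, resolved by capillary electrophoresis. Activity fitted both directions versus DMSO.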

[8] = ATG_BRE_CIS: Attagene CIS-FACTORIAL HepG2 Assay for human Bone Morphogenetic Protein (BMP) Response Element (BRE) (AID 2282933); settings: HepG2 BMP response element reporter, Attagene transcription factor profiling; actives raise or lower the signal
Procedure, shortened: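 Transient MRTU transfection of human HepG2 liver cells; 24 h compound treatment; total RNA isolated, reverse-transcribed, PCR-amplified, 6-FAM labelled, HpaI-cut, capillary electrophoresis. DMSO = negative control/baseline, bidirectional fit.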

[9] = biological target: Retinoic acid receptor alpha (Homo sapiens) (UniProt P10276); test: ATG_DR5_RAR_CIS: Attagene CIS-FACTORIAL HepG2 Assay for human Retinoic Acid Receptor Alpha (RARE), DR5 submotif (AID 2282934); settings: HepG2 Attagene cis-factorial RARE DR5 reporter, mRNA; actives raise or lower the signal;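 as to AC50: reporter responds to endogenous RAR alpha beta and gamma in HepG2 not RARA alone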
Sequence of Retinoic acid receptor alpha (Homo sapiens) (P10276 whole entry, looked up): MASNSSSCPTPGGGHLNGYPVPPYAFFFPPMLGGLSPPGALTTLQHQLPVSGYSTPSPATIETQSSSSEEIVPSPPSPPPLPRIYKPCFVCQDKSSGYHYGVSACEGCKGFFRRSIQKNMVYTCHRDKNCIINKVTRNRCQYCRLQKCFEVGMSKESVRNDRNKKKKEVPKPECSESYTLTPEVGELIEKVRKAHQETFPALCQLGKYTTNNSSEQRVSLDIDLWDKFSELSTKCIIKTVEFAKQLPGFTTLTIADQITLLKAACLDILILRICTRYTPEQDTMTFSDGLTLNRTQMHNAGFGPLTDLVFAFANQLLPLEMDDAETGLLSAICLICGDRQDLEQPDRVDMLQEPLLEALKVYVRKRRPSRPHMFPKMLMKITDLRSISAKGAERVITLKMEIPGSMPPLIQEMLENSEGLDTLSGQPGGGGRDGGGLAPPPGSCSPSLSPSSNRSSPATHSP
Procedure, shortened: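 HepG2 cells transiently transfected with multiplexed reporter units under cis (DR5 RARE) promoters, so endogenous transcription factor activity is measured. After 24 h compound exposure, reporter mRNA is quantified by RT-PCR with fluorescent labelling and capillary electrophoresis; bidirectional fitting versus DMSO.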

[10] = biological target: Transcription factor E2F1 (Homo sapiens) (UniProt Q01094); test: ATG_E2F_CIS: Attagene CIS-FACTORIAL HepG2 Assay for human E2F Transcription Factor 1 (AID 2282935); settings: HepG2 Attagene cis-reporter, E2F reporter RNA transcripts; actives raise or lower the signal
Sequence of Transcription factor E2F1 (Homo sapiens) (Q01094 whole entry, looked up): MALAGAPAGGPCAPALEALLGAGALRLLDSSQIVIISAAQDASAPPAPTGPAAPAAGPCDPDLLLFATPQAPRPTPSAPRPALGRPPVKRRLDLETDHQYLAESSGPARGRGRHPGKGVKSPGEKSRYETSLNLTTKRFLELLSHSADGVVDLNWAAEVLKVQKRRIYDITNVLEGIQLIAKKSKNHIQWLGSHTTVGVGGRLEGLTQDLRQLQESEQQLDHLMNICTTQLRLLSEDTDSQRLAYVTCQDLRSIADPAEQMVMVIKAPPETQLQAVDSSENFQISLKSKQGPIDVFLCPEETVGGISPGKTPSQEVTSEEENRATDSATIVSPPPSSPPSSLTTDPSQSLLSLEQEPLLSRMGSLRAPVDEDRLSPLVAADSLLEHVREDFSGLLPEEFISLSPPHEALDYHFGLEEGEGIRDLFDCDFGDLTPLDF
Procedure, shortened: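 First, HepG2 cells were transfected with reporter transcription units. Next, they were dosed for 24 h. Then RNA was isolated, converted to cDNA, PCR-amplified, FAM-labeled, HpaI-digested and analyzed by capillary electrophoresis.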

[11] = ATG_E_Box_CIS: Attagene CIS-FACTORIAL HepG2 Assay for human Enhancer Box (E-box) (AID 2282936); settings: HepG2 E-box cis-reporter transcription, actives raise or lower the signal
Procedure, shortened: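 Endogenous transcription factor activity was sensed in human HepG2 liver cells through transfected cis-promoter reporter units. After 24 h of dosing, total RNA was reverse-transcribed and reporter cDNA resolved by capillary electrophoresis.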

[12] = ATG_M_61_CIS: Attagene CIS-FACTORIAL HepG2 Assay for M61 Transcription Factor (Internal Marker) (AID 2282937); settings: HepG2 Attagene CIS-FACTORIAL M61 internal marker reporter; actives raise or lower the signal
Procedure, shortened: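 This endpoint serves as an internal background control within a multiplexed HepG2 cis-reporter panel. Cells are exposed for 24 h; reporter mRNA is amplified, fluorescently labelled and sized by capillary electrophoresis, with DMSO as negative control.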

[13] = ATG_EGR_CIS: Attagene CIS-FACTORIAL HepG2 Assay for human Early Growth Response 1 (EGR1) (AID 2282938); settings: HepG2 Attagene CIS-FACTORIAL EGR reporter mRNA; actives raise or lower the signal
Procedure, shortened: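 HepG2, transient MRTU transfection (cis promoters), 24 h compound. RNA → RT (oligo-dT) → PCR → 6-FAM labelling → HpaI cut → CE fluorescence. Bidirectional fit, DMSO baseline.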

[14] = ATG_M_19_CIS: Attagene CIS-FACTORIAL HepG2 Assay for M19 Transcription Factor (Internal Marker) (AID 2282939); settings: HepG2 Attagene CIS-FACTORIAL M19 internal marker reporter; actives raise or lower the signal
Procedure, shortened: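 Transfect HepG2 with MRTU reporter library → dose chemical, 24 h → isolate total RNA, reverse-transcribe with oligo(dT) → PCR, 6-FAM label, HpaI cut (2 h, 37 C) → capillary electrophoresis. Bidirectional fit vs DMSO.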

[15] = ATG_ERE_CIS: Attagene CIS-FACTORIAL HepG2 Assay for Estrogen Response Element (ERE) (AID 2282940); settings: HepG2 ERE cis-reporter, Attagene RNA transcript; actives raise or lower the signal
Procedure, shortened: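 Transient MRTU transfection of human HepG2; cis-element promoters; 24 h dosing; total RNA → RT (oligo dT) → PCR → 6-FAM primer extension → HpaI digest → CE fluorescence. Bidirectional fit, DMSO baseline.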

[16] = ATG_Ets_CIS: Attagene CIS-FACTORIAL HepG2 Assay for human Erythroblast Transformation Specific (ETS) (AID 2282941); settings: HepG2 ETS cis-reporter transcription, actives raise or lower the signal
Procedure, shortened: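 Bidirectional fit versus DMSO of reporter mRNA signal, detected by RT-PCR and capillary electrophoresis in HepG2 cells transiently transfected with cis-element reporters and dosed 24 h.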

[17] = biological target: Hepatocyte nuclear factor 3-beta (Homo sapiens) (UniProt Q9Y261); test: ATG_FoxA2_CIS: Attagene CIS-FACTORIAL HepG2 Assay for human Forkhead box A2 (FOXA2) (AID 2282942); settings: HepG2 cis-reporter transcription factor activity, 24 h; actives raise or lower the signal
Sequence of Hepatocyte nuclear factor 3-beta (Homo sapiens) (Q9Y261 whole entry, looked up): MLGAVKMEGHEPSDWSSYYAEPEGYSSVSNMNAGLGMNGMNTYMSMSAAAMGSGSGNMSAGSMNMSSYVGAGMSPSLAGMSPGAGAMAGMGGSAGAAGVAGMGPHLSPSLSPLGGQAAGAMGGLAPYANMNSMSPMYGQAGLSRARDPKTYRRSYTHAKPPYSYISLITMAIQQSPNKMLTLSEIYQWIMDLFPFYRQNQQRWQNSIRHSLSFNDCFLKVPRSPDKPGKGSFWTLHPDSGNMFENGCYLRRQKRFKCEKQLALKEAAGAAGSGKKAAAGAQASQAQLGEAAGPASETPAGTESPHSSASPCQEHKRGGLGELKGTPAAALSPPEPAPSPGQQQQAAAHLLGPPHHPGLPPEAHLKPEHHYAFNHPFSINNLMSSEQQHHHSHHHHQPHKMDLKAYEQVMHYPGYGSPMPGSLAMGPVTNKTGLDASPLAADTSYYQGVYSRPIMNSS
Procedure, shortened: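 Cells: HepG2, transient multiplex reporter transfection. Exposure 24 h. Detection: reporter-specific RT-PCR, fluorescent labelling, restriction digest, capillary electrophoresis. Analysis: bidirectional curve fit, DMSO as negative control.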

[18] = ATG_FoxO_CIS: Attagene CIS-FACTORIAL HepG2 Assay for human Forkhead box O (FoxO) (AID 2282943); settings: HepG2 Attagene cis-reporter, FoxO element, mRNA; actives raise or lower the signal
Procedure, shortened: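 HepG2 cells transiently transfected with cis-promoter-driven multiple reporter transcription units; 24 h after chemical dosing, reporter mRNA quantified by RT-PCR, fluorescent primer extension, HpaI digestion and capillary electrophoresis. Bidirectional fitting versus DMSO baseline.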

[19] = ATG_GATA_CIS: Attagene CIS-FACTORIAL HepG2 Assay for human GATA Binding Protein (AID 2282944); settings: HepG2 GATA cis-element reporter, Attagene multiplex mRNA; actives raise or lower the signal
Procedure, shortened: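 Transient MRTU transfection, HepG2, 24 h compound exposure. Total RNA → oligo(dT) RT → PCR → 6-FAM primer extension → HpaI cut → CE. Bidirectional fit vs DMSO.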

[20] = ATG_AP_1_CIS: Attagene CIS-FACTORIAL HepG2 Assay for human Activator Protein 1 (AP-1) (AID 2282931); settings: HepG2 Attagene cis-factorial AP-1 reporter mRNA; actives raise or lower the signal
Procedure, shortened: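 Fluorescence of labelled PCR fragments separated by capillary electrophoresis gives reporter mRNA levels. HepG2 with transfected cis-regulated reporter units, 24 h exposure; DMSO serves as baseline for bidirectional curve fits.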

Measured: AC50

COc1cc(Cl)c(OC)cc1Cl
not listed: [20]
inactive: all other assays above

C=CCOC(=O)C(C)(C)OC(=O)c1cc(-n2c(=O)cc(C(F)(F)F)n(C)c2=O)ccc1Cl
active: [2] 13.3 µM
not listed: [9]
inactive: all other assays above

COP(=O)(OC)O/C(C)=C/C(=O)N(C)C
active: [15] 23.5 µM
not listed: [13] | [18]
inactive: all other assays above

Cc1ccc(N=CN(C)C=Nc2ccc(C)cc2C)c(C)c1
not listed: [20]
inactive: all other assays above

O=C(O)c1c(Cl)ccc2cc(Cl)cnc12
inactive: all assays above

CCCCC(C#N)(Cn1cncn1)c1ccc(Cl)cc1 (centres undefined)
not listed: [13] | [18]
inactive: all other assays above

CN/C(=N\[N+](=O)[O-])NCc1cnc(Cl)s1
not listed: [13] | [18]
inactive: all other assays above

O=c1n(Cl)c(=O)n(Cl)c(=O)n1Cl
active: [6] 19.6 µM
not listed: [13]
inactive: all other assays above

Nc1cnn(-c2ccccc2)c(=O)c1Cl
active: [6] 50 µM
not listed: [9] | [13] | [18]
inactive: all other assays above

COCc1cnc(C2=NC(C)(C(C)C)C(=O)N2)c(C(=O)O)c1 (centres undefined)
not listed: [13] | [18]
inactive: all other assays above

COP(=S)(OC)SCn1nnc2ccccc2c1=O
active: [2] 18.8 µM | [3] 6.88 µM | [8] 13.3 µM | [13] 23.7 µM
not listed: [20]
inactive: all other assays above

CC1(C)CCC(=Cc2ccc(Cl)cc2)C1(O)Cn1cncn1 (centres undefined)
active: [9] 18.8 µM
not listed: [13] | [18]
inactive: all other assays above

CCOc1nc(C(Cl)(Cl)Cl)ns1
active: [2] 20.8 µM | [8] 24.6 µM
not listed: [18]
inactive: all other assays above

CNC(=O)N(C)c1nnc(C(C)(C)C)s1
not listed: [13] | [18]
inactive: all other assays above
